Experimental data reported in PubChem BioAssay (Tox21).
Where “and” joins values, the source holds several entries; their conditions need not be identical. Equal values may be shown once. Results filed as inconclusive are left out. Where a structure was tested more than once in an assay, its records may differ in their call. Calls of active or inactive are those of the source. Unless noted, calls follow the shape of the dose curve; as a rule, active = well fitted curve in the direction sought with a large enough effect in the repeat runs; inconclusive = weak or mixed curves; inactive = no such curve, though single readings can be large; an effect the other way counts as inactive or inconclusive.

Assays:
[1] = A CellTox Green Cytotoxicity Assay to monitor cytotoxicity in HepG2 cells - 0 hour (AID 1224882); also: nearly all actives have a fitted effect of over 35% in size
Outline: (§1)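 Measurements at 0, 8, 16, 24, 32 and 40 h of treatment captured CellTox Green fluorescence in HepG2 cells that had been co-plated with reagent and preincubated 5 h at 37 C/5% CO2.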

[2] = A CellTox Green Cytotoxicity Assay to monitor cytotoxicity in HepG2 cells - 32 hour (AID 1224883); also: nearly all actives have a fitted effect of over 50% in size; also: potency is read from the fitted curve at half-maximal effect
Outline: as §1

[3] = qHTS RealTime-Glo MT Cell Viability Assay in HepG2 cells - 16 hour (AID 1224885); also: nearly all actives have a fitted effect of over 50% in size; also: potency is read from the fitted curve at half-maximal effect
Outline: (§2)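 Real-time, nonlytic viability: 600 HepG2 cells/well mixed with NanoLuc enzyme plus prosubstrate; 5 h settle, compound (DMSO) added by pintool; luminescence monitored over 40 h at 37 C.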

[4] = qHTS RealTime-Glo MT Cell Viability Assay in HEK293 cells - 8 hour (AID 1224887); also: nearly all actives have a fitted effect of over 50% in size; also: potency is read from the fitted curve at half-maximal effect
Outline: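 HEK293 + NanoLuc + prosubstrate, 600 cells/well; 5 h, 37 C/5% CO2; compound 23 nL in DMSO by pintool; 37 C; luminescence read at 0, 8, 16, 24, 32 and 40 h time points.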

[5] = A CellTox Green Cytotoxicity Assay to monitor cytotoxicity in HEK293 cells - 16 hour (AID 1224888); also: nearly all actives have a fitted effect of over 35% in size; also: potency is read from the fitted curve at half-maximal effect
Outline: (§3)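 Tox21 screen in HEK293: membrane-impermeant cyanine dye fluoresces on binding dead-cell DNA; compound pinned 5 h post-seeding, plates held at 37 C, signal read repeatedly through 40 h.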

[6] = qHTS RealTime-Glo MT Cell Viability Assay in HepG2 cells - 0 hour (AID 1224889); also: nearly all actives have a fitted effect of over 50% in size
Outline: as §2

[7] = A CellTox Green Cytotoxicity Assay to monitor cytotoxicity in HepG2 cells - 8 hour (AID 1224890); also: nearly all actives have a fitted effect of over 45% in size; also: potency is read from the fitted curve at half-maximal effect
Outline: as §1

[8] = qHTS assay to identify small molecule antagonists of the estrogen receptor alpha (ER-alpha) signaling pathway using the BG1 cell line in the presence of 0.1 nM 17-beta-estradiol - cell viability counter screen (AID 1259241); also: nearly all actives have a fitted effect of over 40% in size; also: potency is read from the fitted curve at half-maximal effect
Outline: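 Cytotoxicity counter-screen: live-cell protease activity measured by fluorescence (30 min reagent step) in the same wells. Cells were VM7Luc4E2 with endogenous ER-alpha and ERE-driven luciferase, treated 22 hr at 37C alongside 0.1 nM 17beta-estradiol final.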

[9] = qHTS assay to identify small molecule antagonists of the androgen receptor (AR) signaling pathway using the MDA cell line in the presence of 0.5 nM R1881 - cell viability counter screen (AID 1259242); also: nearly all actives have a fitted effect of over 45% in size; also: potency is read from the fitted curve at half-maximal effect
Outline: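 Concentration-response screen of compounds for toxicity in MDA-kb2 reporter cells: 16 hr at 37C with 0.5 nM R1881, endpoint live-cell protease fluorescence measured in the reporter wells.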

[10] = qHTS assay to identify small molecule phospholipidosis (PLD) inducers (AID 1259344; active = well fitted curve in the direction sought with a large enough effect; an effect the other way counts as inactive or inconclusive)
Outline: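 Cells (HepG2, 900 per well) attach for 4 h, receive LipidTOX Red and compound together, incubate 24 h at 37 C, are fixed 30 min with paraformaldehyde/Hoechst, then imaged at one site per well.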

[11] = qHTS assay to identify small molecule HDAC inhibitors (AID 1259364); also: potency is read from the fitted curve at half-maximal effect;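 also: wild-type HCT-116 cells with endogenous class I/II HDAC activity; nearly all actives have a fitted effect of over 45% in size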
Outline: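 Screening used wild-type human colon HCT-116 cells incubated overnight, dosed with compounds for 2 hours, and assayed with a homogeneous luminogenic HDAC I/II reagent for 30 minutes at room temperature.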

[12] = qHTS assay to identify small molecule HDAC inhibitors - cell viability counter screen (AID 1259365)
Outline: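 CellTiter-Glo luminescence (30 min, room temperature) reported viability after a 2 h compound exposure at 37 C. Cells: wild-type HCT-116, 1,500 per well, seeded the night before.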

[13] = qHTS assay to identify small molecule agonists of the sonic hedgehog signaling (Shh) pathway - cell viability counter screen (AID 1259366); also: nearly all actives have a fitted effect of over 50% in size; also: potency is read from the fitted curve at half-maximal effect
Outline: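 Cytotoxicity counter screen: CellTiter-Fluor reagent added after 23 h compound exposure, then 1 h at 37C and fluorescence read. Cells were 3T3 Gli1-Luc, seeded 2,000 per well and dosed 4 h post-plating.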

[14] = qHTS assay to identify small molecule antagonists of the sonic hedgehog signaling (Shh) pathway - cell viability counter screen (AID 1259367); also: nearly all actives have a fitted effect of over 55% in size; also: potency is read from the fitted curve at half-maximal effect
Outline: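 Cytotoxicity was assessed in parallel with Shh reporter activity by measuring live-cell protease fluorescence (CellTiter-Fluor) in NIH/3T3 cells stably carrying Gli1-Luc, treated with compound under conditioned medium stimulation for 23 hr plus 1 hr reagent incubation.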

[15] = qHTS assay to identify small molecule agonists of the sonic hedgehog signaling (Shh) pathway (AID 1259368; calls by dose curve;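 also: NIH/3T3-derived 3T3Gli1-Luc cells carrying a stable Gli1-driven firefly luciferase reporter; series mostly up to about 92 µM; nearly all actives have a fitted effect of over 15% in size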)
Outline: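 Hedgehog pathway agonism scored by increased firefly luciferase luminescence in 3T3Gli1-Luc cells treated 24 hr at 37 C; detection used a 30 min room-temperature reagent incubation.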

[16] = A CellTox Green Cytotoxicity Assay to monitor cytotoxicity in HEK293 cells - 8 hour (AID 1224884); also: nearly all actives have a fitted effect of over 35% in size
Outline: as §3

[17] = biological target: Estrogen receptor (Homo sapiens) (UniProt P03372); experiment: qHTS assay to identify small molecule antagonists of the estrogen receptor alpha (ER-alpha) signaling pathway using the BG1 cell line in the presence of 0.1 nM 17-beta-estradiol (AID 1259244); also: nearly all actives have a fitted effect of over 50% in size; also: potency is read from the fitted curve at half-maximal effect
Outline: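 Compounds were tested against 0.1 nM (final) 17beta-estradiol in VM7Luc4E2 cells, which express full-length ER-alpha and an ERE-luciferase reporter; luminescence was recorded following 22 h exposure.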

[18] = qHTS assay to identify small molecule antagonists of the sonic hedgehog signaling (Shh) pathway (AID 1259369; calls by dose curve; also: nearly all actives have a fitted effect of over 45% in size; also: potency is read from the fitted curve at half-maximal effect)
Outline: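 NIH/3T3 stable Gli1-Luc clone, 2,000 cells/well, 4hr settle; cpd + conditioned medium 24hr; Luc reagent 30min RT; luminescence.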

[19] = qHTS RealTime-Glo MT Cell Viability Assay in HEK293 cells - 24 hour (AID 1224886); also: nearly all actives have a fitted effect of over 50% in size; also: potency is read from the fitted curve at half-maximal effect
Outline: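 Cells + reagent dispensed (600 cells/well, HEK293) → 5 h at 37 C/5% CO2 → 23 nL compound in DMSO pinned → 40 h at 37 C → luminescence read at 0, 8, 16, 24, 32, 40 h.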

[20] = biological target: Androgen receptor (Homo sapiens) (UniProt P10275); experiment: qHTS assay to identify small molecule antagonists of the androgen receptor (AR) signaling pathway using the MDA cell line in the presence of 0.5 nM R1881 (AID 1259243)
Outline: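 With R1881 held at 0.5 nM (final), compound effects on MMTV-luciferase expression in MDA-kb2 cells were scored by luminescence after a 16 hr, 37C incubation.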

Measured: Potency

Sequence of Estrogen receptor (Homo sapiens) (P03372 whole entry, looked up): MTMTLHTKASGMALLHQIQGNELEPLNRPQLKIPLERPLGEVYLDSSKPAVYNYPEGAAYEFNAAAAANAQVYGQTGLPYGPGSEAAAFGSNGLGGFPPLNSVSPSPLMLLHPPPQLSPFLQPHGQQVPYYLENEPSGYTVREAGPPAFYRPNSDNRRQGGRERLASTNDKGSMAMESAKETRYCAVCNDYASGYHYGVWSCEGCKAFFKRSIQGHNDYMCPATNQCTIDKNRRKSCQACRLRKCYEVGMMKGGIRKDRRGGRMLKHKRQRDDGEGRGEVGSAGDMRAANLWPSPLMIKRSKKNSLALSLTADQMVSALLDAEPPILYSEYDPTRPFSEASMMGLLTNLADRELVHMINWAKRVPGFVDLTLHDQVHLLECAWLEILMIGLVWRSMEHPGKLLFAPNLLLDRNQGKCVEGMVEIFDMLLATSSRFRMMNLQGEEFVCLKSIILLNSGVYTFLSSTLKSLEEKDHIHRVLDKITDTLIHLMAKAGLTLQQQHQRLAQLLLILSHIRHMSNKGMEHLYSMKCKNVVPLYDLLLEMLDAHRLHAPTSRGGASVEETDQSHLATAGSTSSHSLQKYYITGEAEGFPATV
Sequence of Androgen receptor (Homo sapiens) (P10275 whole entry, looked up): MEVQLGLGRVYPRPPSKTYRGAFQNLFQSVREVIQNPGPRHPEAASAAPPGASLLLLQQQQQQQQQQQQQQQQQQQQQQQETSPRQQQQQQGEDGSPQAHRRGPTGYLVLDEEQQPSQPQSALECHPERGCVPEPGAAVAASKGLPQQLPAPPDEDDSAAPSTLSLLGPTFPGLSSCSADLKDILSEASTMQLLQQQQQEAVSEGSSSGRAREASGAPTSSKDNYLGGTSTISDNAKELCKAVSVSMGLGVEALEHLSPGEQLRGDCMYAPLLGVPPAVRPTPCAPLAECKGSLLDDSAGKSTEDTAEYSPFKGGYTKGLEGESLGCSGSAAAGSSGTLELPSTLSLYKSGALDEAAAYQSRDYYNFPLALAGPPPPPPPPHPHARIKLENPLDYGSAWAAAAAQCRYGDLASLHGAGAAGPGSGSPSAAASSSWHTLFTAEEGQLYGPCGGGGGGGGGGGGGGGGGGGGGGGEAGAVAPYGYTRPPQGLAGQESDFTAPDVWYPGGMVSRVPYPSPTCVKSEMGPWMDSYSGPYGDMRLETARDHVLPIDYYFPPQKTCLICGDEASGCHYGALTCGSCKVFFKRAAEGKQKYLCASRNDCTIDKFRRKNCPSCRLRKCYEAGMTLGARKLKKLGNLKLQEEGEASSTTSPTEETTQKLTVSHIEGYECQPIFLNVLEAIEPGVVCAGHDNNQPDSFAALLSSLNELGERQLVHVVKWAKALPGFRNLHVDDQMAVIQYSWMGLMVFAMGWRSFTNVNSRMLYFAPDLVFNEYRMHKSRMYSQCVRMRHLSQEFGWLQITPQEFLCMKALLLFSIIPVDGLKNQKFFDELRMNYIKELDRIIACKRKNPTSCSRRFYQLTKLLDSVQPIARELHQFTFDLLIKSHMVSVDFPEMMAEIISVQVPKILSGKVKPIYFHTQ

NC(=O)CC[C@@H]1NC(=O)[C@H](Cc2ccccc2)NC(=O)[C@H](Cc2ccc(O)cc2)NC(=O)CCSSC[C@@H](C(=O)N2CCC[C@H]2C(=O)N[C@@H](CCCN=C(N)N)C(=O)NCC(N)=O)NC(=O)[C@H](CC(N)=O)NC1=O
inactive: [1] | [2] | [3] | [4] | [5] | [6] | [7] | [8] | [9] | [10] | [11] | [12] | [13] | [14] | [15]

CCCCC(CC)COC(=O)c1ccccc1C(=O)O (stereo not drawn)
inactive: [1] | [2] | [3] | [4] | [5] | [7] | [8] | [10] | [11] | [12] | [13] | [14] | [15]

CCCCCCCC/C=C\CCCCCCCCOCCO
inactive: [1] | [16] | [6] | [11] | [15]
active: [2] 63.7 µM | [8] 63.1 µM | [9] 20 µM | [17] 2.51 µM | [14] 63.1 µM

CCCCCCCCCCCCc1ccc(O)cc1
inactive: [1] | [6] | [11] | [15] | [18]
active: [2] 15.5 µM | [3] 43.6 µM | [4] 43.6 µM | [5] 49 µM | [7] 17.4 µM | [17] 61.1 µM

O=[N+]([O-])c1cc(Cl)c(Cl)c(Cl)c1Cl
active: [8] 68.3 µM | [13] 24.2 µM
inactive: [1] | [16] | [3] | [19] | [4] | [5] | [6] | [7] | [11] | [14] | [15] | [18]

CN(C)C(=O)C1(N2CCCCC2)CCN(CC[C@@]2(c3ccc(Cl)c(Cl)c3)CN(C(=O)c3ccccc3)CCO2)CC1
active: [2] 18.2 µM | [19] 11.5 µM | [4] 16.2 µM | [5] 45.8 µM | [7] 45.8 µM | [8] 64.1 µM | [9] 50.9 µM | [20] 28.6 µM | [17] 57.1 µM | [13] 16.1 µM | [14] 50.9 µM | [18] 18.1 µM
inactive: [1] | [6] | [11] | [12] | [15]

O=C1c2ccccc2Cc2ccccc21
inactive: [1] | [2] | [3] | [19] | [4] | [5] | [6] | [7] | [8] | [9] | [17] | [12] | [15] | [18]
active: [11] 6.16 µM

CCCCCCCCCOC(=O)c1ccc(O)cc1
inactive: [1] | [6] | [7] | [9] | [11] | [14] | [15]
active: [2] 48.3 µM | [19] 38.3 µM | [4] 38.3 µM | [5] 38.3 µM | [20] 42.7 µM | [13] 60.3 µM

O=C1C=CC(=O)N1
inactive: [1] | [6] | [11] | [15]
active: [2] 20 µM | [3] 25.2 µM | [19] 12.6 µM | [4] 15.9 µM | [5] 22.5 µM | [7] 50.3 µM | [8] 55.9 µM | [9] 49.8 µM | [17] 55.9 µM | [14] 7.04 µM

CC(C)(C)CC(C)(C)c1ccc(OCCOCC[N+](C)(C)Cc2ccccc2)cc1
61.1 µM (active) and inactive: [14]
inactive: [1] | [6] | [8] | [10] | [11] | [12] | [15]
active: [2] 27.5 µM and 15.1 µM | [3] 54.9 µM and 21.3 µM | [19] 19.5 µM and 9.52 µM | [5] 48.9 µM and 26.8 µM | [7] 26.8 µM | [9] 43.2 µM and 21.1 µM | [18] 4.22 µM

CC(C)(C)c1ccc(C(=O)CCCN2CCC(OC(c3ccccc3)c3ccccc3)CC2)cc1
inactive: [6] | [11] | [12] | [15]
active: [2] 21.3 µM | [3] 21.3 µM | [19] 8.49 µM | [4] 9.52 µM | [5] 21.3 µM | [7] 23.9 µM | [9] 21.1 µM | [13] 26.6 µM

Cc1c(C)c2c(c(C)c1OC(=O)CCC(=O)O)CC[C@@](C)(CCC[C@H](C)CCC[C@H](C)CCCC(C)C)O2
inactive: [1] | [16] | [3] | [4] | [5] | [7] | [8] | [9] | [10] | [11] | [13] | [14] | [15] | [18]

CCC(CN)=C(c1ccccc1)c1ccccc1
inactive: [1] | [16] | [3] | [4] | [5] | [6] | [7] | [8] | [9] | [17] | [11] | [12] | [13] | [14] | [15]

C[C@H]1[C@H]2CC[C@H]3[C@@H]4CC=C5C[C@@H](N(C)C)CC[C@]5(C)[C@H]4CC[C@]23CN1C
inactive: [2] | [16] | [3] | [19] | [4] | [5] | [8] | [9] | [10] | [11] | [12] | [13] | [14] | [15] | [18]
